Source: paper PMC5540273 (PLoS ONE, 2017)

Tests used:
Conditions in all cases: concentration: 1 μM,replicates: in singlicate; n = 1
PCTK2 = tested on: T1, PCTK2
T1 construct: gene CDK17

PCTK3 = tested on: T2, PCTK3
T2 construct: gene CDK18

PDGFRA = tested on: PDGFRA
PDGFRB = tested on: PDGFRB
PDPK1 = tested on: PDPK1
PFTAIRE2 = tested on: PFTAIRE2
PFTK1 = tested on: T3, PFTK1
T3 construct: gene CDK14

PHKG1 = tested on: PHKG1
PHKG2 = tested on: PHKG2
PIK3C2B = tested on: PIK3C2B
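Note: KINOMEscan kinase panel screen.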

Structure (SMILES)	%Inh (PCTK2) [%]	%Inh (PCTK3) [%]	%Inh (PDGFRA) [%]	%Inh (PDGFRB) [%]	%Inh (PDPK1) [%]	%Inh (PFTAIRE2) [%]	%Inh (PFTK1) [%]	%Inh (PHKG1) [%]	%Inh (PHKG2) [%]	%Inh (PIK3C2B) [%]
COC(=O)Nc1nc2cc(Oc3ccc(NC(=O)Nc4cc(C(F)(F)F)ccc4Cl)cc3)ccc2[nH]1.Cl [GW697465]	11	26	86	100	0	80	39	1	0	0
CCn1c(-c2nonc2N)nc2cncc(Br)c21 [SB-738004]	14	6	50	18	6	10	25	0	0	0
CCCC(=O)Nc1n[nH]c2ncccc12 [SB-601436]	0	0	0	0	0	14	9	0	0	0
Cc1cccc2c(-c3ccncc3)c(-c3ccc(F)cc3)nn12.Cl [GW461487]	0	0	0	14	0	9	11	0	0	0
CCn1c(-c2nonc2N)nc2cncc(CNC3CCNCC3)c21.Cl [SB-747651]	0	0	0	4	18	14	1	25	0	0
COc1cccc(OC)c1C(=O)Nc1cccc(-c2nn3ccccc3c2-c2ccnc(Nc3cccc(F)c3)n2)c1 [GSK361065]	0	3	0	90.2	4	2	3	1	2	0
O=C(NCC1CC1)c1ccc(-c2cc(C(=O)NC3CC3)ccc2F)cc1 [GW810445]	0	0	0	0	0	0	0	0	0	0
CS(=O)c1ccc(-c2coc3ccc(-c4n[nH]c(=O)o4)cc23)cc1 (stereo not shown)	2	0	10	0	0	0	4	0	6	8
O=C(Nc1cccc(Oc2ccc3nccn3n2)c1)Nc1cccc(C(F)(F)F)c1	0	8	99.8	100	0	0	1	14	0	12
CCNCC(Cc1ccccc1)NC(=O)c1cc(Br)c(-c2ccnc3[nH]ccc23)s1.Cl.Cl (stereo not shown) [GSK1383280]	15	0	51	75	0	0	21	27	20	0
C[C@@H]1CNc2c(sc3ccc4nc(-c5ccncc5)ccc4c23)C(=O)N1	6	0	72	56	0	0	0	39	55	0
Cn1ccc2ncnc(Oc3ccc(NC(=O)Nc4cncc(C(F)(F)F)c4)c(Cl)c3)c21	0	0	98.2	100	26	0	0	0	9	0
C[C@@H]1CNc2c(sc3ccc4nc(-c5ccc(O)cc5)ccc4c23)C(=O)N1	0	4	42	56	0	18	8	31	0	16
Cn1cc(-c2cccc3c(N)c(C(N)=O)nnc23)cn1	2	5	12	10	2	6	0	10	0	0
Cc1ccc(Nc2ccnc(Nc3ccc4c(c3)CS(=O)(=O)C4)n2)cc1O.Cl [GW579362]	35	16	92.8	100	38	15	27	0	1	4
Cc1ccc2c(-c3ccnc(Nc4ccc(C(F)(F)F)cc4)n3)cnn2n1 [GW819776]	12	0	0	45	0	12	0	18	0	0
CN(c1ccc2c(c1)nc(NCc1ccc(F)cc1)n2C)c1ccnc(Nc2ccc(CS(C)(=O)=O)cc2)n1.Cl [GW813244]	0	0	99	100	0	14	0	0	0	0

Structure (SMILES)	%Inh (PCTK2) [%]	%Inh (PCTK3) [%]	%Inh (PDGFRA) [%]	%Inh (PDGFRB) [%]	%Inh (PDPK1) [%]	%Inh (PFTAIRE2) [%]	%Inh (PFTK1) [%]	%Inh (PHKG1) [%]	%Inh (PHKG2) [%]	%Inh (PIK3C2B) [%]
COc1cc2c(Nc3ccc(NC(=O)c4ccccc4)cc3)ncnc2cc1OCCCN1CCOCC1 [GSK301329]	0	28	24	55	0	10	12	0	0	0
Cn1ccc2ncnc(Oc3ccc(NC(=O)Nc4cnn(C(C)(C)C)c4)c(Cl)c3)c21	5	0	99.6	100	5	0	0	0	0	27
C[C@@H](Oc1cc(-n2cnc3cc(-c4ccncc4)ccc32)sc1C(N)=O)c1ccccc1Cl [GSK479719]	0	15	67	95.1	40	17	18	0	16	0
NC(=O)Nc1sc(-c2ccc(F)cc2)cc1C(N)=O [GW789449]	100	0	5	54	13	16	0	1	0	40
O=C(Nc1ccc(Oc2ccc3nc(NC(=O)C4CC4)cn3n2)c(F)c1)c1cccn(-c2ccccc2)c1=O	5	5	96.3	100	0	0	0	61	0	0
CC(=O)Nc1ccc(-c2cc3ncnc(SCC(=O)O)c3s2)cc1	0	24	64	88	0	4	0	21	3	6
Cc1cccc(-c2nc(Nc3ccncc3)c3sccc3n2)n1 [GW869641]	0	0	36	27	7	5	0	0	5	29
NC(=O)c1ccc(-c2cc3ncnc(SCC(=O)O)c3s2)cc1	0	2	71	80	0	0	7	0	1	0
Cl.Nc1n[nH]c2cc(-c3ccccn3)ccc12 [GSK2189892]	13	0	0	16	0	5	6	0	0	0
CC(C)S(=O)(=O)N1CCN(Cc2ccc3c(c2)nc(NC(=O)c2ccsc2)n3C[C@H](O)c2ccccc2)CC1 [GW635815]	0	4	0	38	4	19	0	64	43	0
COc1ccc(Nc2nccc(N3CCC(NC(=O)c4cccc(C#N)c4)C3)n2)cc1 (stereo not shown) [GSK1379730]	0	3	0	4	26	0	0	0	0	0
CS(=O)(=O)c1cccc(CNc2nc(Nc3ccc4c(c3)[C@@H]3C[C@@H]4CNC3=O)ncc2C(F)(F)F)c1	0	0	9	73	0	18	0	0	0	0
O=C1NCCc2[nH]c(-c3ccncc3)cc21	0	1	27	17	0	0	0	0	14	21
COC(=O)c1cccc(NC(=O)NC2CCN(c3ccnc(Nc4cc(OC)c(OC)c(OC)c4)n3)C2)c1 (stereo not shown) [GSK1379767]	24	0	6	65	0	0	20	10	2	0
CC(=O)Nc1nc2cnc(Nc3cc(NC(=O)c4cccc(CC(C)(C)C#N)c4)ccc3C)nc2s1	47	29	99	100	39	31	14	19	0	14
OCCn1cc(-c2cnc3nnn(Cc4ccc5ncccc5c4)c3n2)cn1	0	0	0	0	0	0	0	5	0	0
CN(c1ccccc1CNc1nc(Nc2ccc3c(c2)CC(=O)N3)ncc1C(F)(F)F)S(C)(=O)=O	49	4	3	83	34	35	8	35	25	0
